Results: PubChem BioAssay (EPA / NIEHS)
“And” between values parts separate entries of the source, which are not always exact repeats. Identical values can stand only once. Inconclusive results are not listed. The source made the active and inactive calls. Rule for the calls, unless noted: active = hit-call score of the fitted dose curve at least 0.9, where 1 is the maximum; inconclusive = response in the unintended direction; inactive = score below 0.9.

Tests used:
[1] = CEETOX_H295R_ESTRONE: CeeTox H295R High-throughput Steroidogenesis Assay for Estrone (AID 2283441; active = hit-call score of the fitted dose curve at least 0.9, where 1 is the maximum; inactive = score below 0.9;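 note: estrone secreted into medium measured by LC-MS/MS after dansyl derivatization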); settings: actives raise or lower the signal
Method in brief: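 H295R cells; 48 h forskolin (10 uM) prestimulation; 48 h compound exposure, 0.1% DMSO final. Medium estrone: MTBE extraction, dansyl derivatization, HPLC-MS/MS. Bidirectional fit vs DMSO.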

[2] = CEETOX_H295R_PROG: CeeTox H295R High-throughput Steroidogenesis Assay for Progesterone (PROG) (AID 2283442; active = hit-call score of the fitted dose curve at least 0.9, where 1 is the maximum; inactive = score below 0.9;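 for AC50: human H295R adrenal cells primed with 10 µM forskolin before dosing; progesterone secreted into medium by H295R cells measured by HPLC-MS/MS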); settings: actives raise or lower the signal
Method in brief: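 Adrenal H295R line, forskolin-stimulated (10 uM, 48 h) before dosing. 48 h exposure, 0.1% DMSO vehicle. Secreted progesterone by reverse-phase HPLC with ESI+ MS/MS quantification; DMSO-normalised bidirectional curve fit.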

[3] = CEETOX_H295R_TESTO: CeeTox H295R High-throughput Steroidogenesis Assay for Testosterone (TESTO) (AID 2283457; active = hit-call score of the fitted dose curve at least 0.9, where 1 is the maximum; inactive = score below 0.9); settings: actives raise or lower the signal
Method in brief: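 Testosterone synthesis is assessed in human adrenocortical H295R cells after 48 h of chemical exposure, using HPLC-MS/MS of extracted medium. Activity is fitted in both directions against DMSO control.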

[4] = ATG_XTT_Cytotoxicity: Cytotoxicity Assessment in the Attagene TRANS-FACTORIAL HepG2 Assay (AID 2283584);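 for AC50: XTT signal for cell number as viability in transfected HepG2 cells; cells exposed to compound for 24 h before reading; active means loss of viability signal versus DMSO baseline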
Method in brief: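 Transfect HepG2 with GAL4-UAS reporter units, dose compound, incubate 24 h, then measure viable cell number by XTT. Fit concentration response against DMSO baseline.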

[5] = TOX21_p53_BLA_p2_viability: Viability Assessment in the Tox21 HCT-116 p53 Agonism Beta-lactamase Assay, Phase 2 (AID 2283591);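 note: actives lower the ATP signal meaning cytotoxicity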
Method in brief: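 Cytotoxicity readout: CellTiter-Glo ATP luminescence, 30 min at room temperature, after the beta-lactamase read. Cells were HCT116 exposed 16 h at 37C to compounds pin-transferred at 217-fold dilution from DMSO stocks.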

[6] = molecular target: Cellular tumor antigen p53 (Homo sapiens) (UniProt P04637); assay: TOX21_p53_BLA_p2_ratio: Tox21 HCT-116 p53 Agonism Beta-lactamase Assay, Ratio, Phase 2 (AID 2283592)
Method in brief: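 An inducible beta-lactamase reporter in HCT116 cells signals p53 pathway activation. After 16 h chemical exposure at 37C, cells load CCF4-AM substrate for 2 h at room temperature; activity is the cleaved/uncleaved emission ratio relative to DMSO.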

[7] = TOX21_p53_BLA_p3_viability: Viability Assessment in the Tox21 HCT-116 p53 Agonism Beta-lactamase Assay, Phase 3 (AID 2283593);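 note: cells exposed to compound for 16 h before reading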
Method in brief: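 Cellular ATP was quantified by CellTiter-Glo luminescence, read after 30 min at room temperature. Beforehand, HCT116 cells (4000/well) received compound 5 h post-seeding, 217-fold diluted from DMSO, then incubated 16 h at 37C.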

[8] = molecular target: Cellular tumor antigen p53 (Homo sapiens) (UniProt P04637); assay: TOX21_p53_BLA_p3_ratio: Tox21 HCT-116 p53 Agonism Beta-lactamase Assay, Ratio, Phase 3 (AID 2283596)
Method in brief: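 HCT116 p53-bla cells (4000/well) given compound in DMSO (217-fold dilution) after 5 h, incubated 16 h at 37C. CCF4-AM substrate 2 h at room temperature; 460/530 nm emission ratio, gain fitted against DMSO.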

[9] = TOX21_p53_BLA_p4_viability: Viability Assessment in the Tox21 HCT-116 p53 Agonism Beta-lactamase Assay, Phase 4 (AID 2283597);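 note: hits lower the luminescence signal meaning cytotoxicity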
Method in brief: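 Compound exposure of HCT116 cells lasts 16 h at 37C, 5% CO2, with DMSO stocks diluted 217-fold. Cellular ATP is then quantified by CellTiter-Glo luminescence after 30 min at room temperature.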

[10] = molecular target: Cellular tumor antigen p53 (Homo sapiens) (UniProt P04637); assay: TOX21_p53_BLA_p5_ratio: Tox21 HCT-116 p53 Agonism Beta-lactamase Assay, Ratio, Phase 5 (AID 2283599)
Method in brief: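 Beta-lactamase reporter ratio (blue 460 nm over green 530 nm, 405 nm excitation) after 2 h CCF4-AM loading, in HCT-116 cells exposed 16 h at 37 C to compounds pinned at 217-fold dilution. Increases relative to DMSO baseline scored.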

Measured: AC50

Sequence of Cellular tumor antigen p53 (Homo sapiens) (P04637 whole entry, looked up): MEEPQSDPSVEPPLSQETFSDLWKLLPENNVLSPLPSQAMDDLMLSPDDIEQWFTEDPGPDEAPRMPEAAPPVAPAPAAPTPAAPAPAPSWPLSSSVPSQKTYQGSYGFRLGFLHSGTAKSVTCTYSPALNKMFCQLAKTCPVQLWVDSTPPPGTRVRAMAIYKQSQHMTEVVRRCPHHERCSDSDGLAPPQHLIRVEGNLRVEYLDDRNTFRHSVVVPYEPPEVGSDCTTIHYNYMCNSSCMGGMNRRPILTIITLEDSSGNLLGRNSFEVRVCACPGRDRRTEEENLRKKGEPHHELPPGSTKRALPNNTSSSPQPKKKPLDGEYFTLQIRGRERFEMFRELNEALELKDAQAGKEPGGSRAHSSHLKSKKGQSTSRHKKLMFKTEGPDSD

Cc1cccc(C)n1
inactive: [1] | [2] | [3] | [4]

CCc1ccc(C)nc1
inactive: [4]

Nc1cccnc1N
inactive: [2] | [4]

O=C(c1ccccc1)c1ccc(Cl)cc1
inactive: [2] | [3]

O=C=NCc1cccc(CN=C=O)c1
inactive: [4]

CC(C)(C)c1cc(Cc2cc(C(C)(C)C)c(O)c(C(C)(C)C)c2)cc(C(C)(C)C)c1O
inactive: [4]

CCN(CC)c1ccc(C=O)cc1
inactive: [1] | [2] | [3] | [4]

CCCCCCCCCCCCC[N+](C)(C)Cc1ccccc1
active: [2] 0.159 µM | [4] 31.7 µM
inactive: [1] | [3]

OCCCCl
inactive: [4]

Cc1ccc(O)cn1
inactive: [4]

O=C1c2ccccc2C(=O)c2c(Cl)cccc21
inactive: [1] | [2] | [3]

O=C1C=CC(=O)N1c1ccccc1
active: [5] 69.7 µM | [6] 80.4 µM | [7] 87.1 µM | [8] 86.8 µM | [9] 84.5 µM | [10] 85.3 µM
inactive: [1] | [2] | [3] | [4]

O=c1[nH]cccc1O
inactive: [1] | [2] | [4]

Cc1ccc(O)c(-n2nc3ccccc3n2)c1
not listed: [1] | [2] | [3]
inactive: all other assays above

CCC(C)CO (centres undefined)
inactive: [4] | [6] | [7] | [8] | [10]

CCCCCCCCCCCCCCCCC
inactive: [7] | [8] | [10]

CCCCOC(=O)C(C)O (centres undefined)
inactive: [4] | [6] | [7] | [8] | [9] | [10]

CCC/C=C/CO
inactive: [4] | [5] | [6] | [8] | [10]

OCC1CCCO1 (centres undefined)
inactive: [5] | [6] | [7] | [9] | [10]

Brc1nc2ccccc2s1
not listed: [1] | [2] | [3]
inactive: all other assays above

CCCCCCCCn1sc(Cl)c(Cl)c1=O
inactive: [10]
active: [4] 31.5 µM | [5] 85.9 µM | [7] 40.7 µM | [8] 21.7 µM | [9] 80.4 µM

CC(=O)CCC(C)C
inactive: [5] | [6] | [7] | [8] | [9] | [10]

C=CCOC(=O)CC(C)C
inactive: [4] | [5] | [6] | [7] | [9] | [10]

CCCCOC(=O)[C@H](C)O
inactive: [6] | [8] | [10]

Cc1ccc([N+](=O)[O-])c(C)c1
inactive: [4] | [5] | [6] | [7] | [8] | [10]

COC(=O)c1ccc(C=O)cc1
inactive: [4] | [6] | [8] | [10]

Cc1ccc2c(c1)OCC(=O)CO2
inactive: [4] | [5] | [6] | [8] | [9]

CCOC(=O)C1CC(=O)C(=C(O)C2CC2)C(=O)C1 (centres undefined)
inactive: [6] | [8] | [9]

Cc1cc(=O)[nH]c(C(C)C)n1
inactive: [5] | [6] | [7] | [8] | [9] | [10]

CSc1ccc(Cl)cc1
inactive: [5] | [6] | [7] | [8] | [9] | [10]

CCOC(=O)CCC(C)=O
inactive: [5] | [6] | [8] | [10]

CCCCCC/C=C/CCCCCCCC(=O)O
not listed: [1] | [2] | [3]
inactive: all other assays above

F[Si-2](F)(F)(F)(F)F
inactive: [4] | [6] | [7] | [8] | [9] | [10]

CC(C)Nc1ccc(NC(C)C)c2c1C(=O)c1ccccc1C2=O
inactive: [6] | [8] | [10]

CC(C)OC(=O)COc1ccc(Cl)cc1Cl
inactive: [4] | [6] | [7] | [8] | [9] | [10]

O=C1c2c(O)ccc(Nc3ccc(CCO)cc3)c2C(=O)c2c([N+](=O)[O-])ccc(O)c21
inactive: [4] | [5] | [6] | [9] | [10]

CC(C)CC=C(C=O)c1ccccc1
inactive: [5] | [7] | [8] | [9]

CCN=c1cc2oc3cc(NCC)c(C)cc3c(-c3ccccc3C(=O)OCC)c-2cc1C
active: [4] 32 µM | [5] 38.3 µM and 45.9 µM | [6] 16 µM and 6.62 µM | [7] 59.6 µM and 36.8 µM | [8] 17.8 µM and 31.3 µM | [9] 67.5 µM and 58.2 µM | [10] 21.9 µM and 32 µM

CC(O)C#CC(C)O (centres undefined)
inactive: [5] | [6] | [7] | [8] | [9] | [10]

CCOC(OCC)OCC
inactive: [4] | [7] | [10]

O=S(=O)(O)c1ccc(Cl)cc1
inactive: [4] | [5] | [9]

CC(C)CCCC(C)CCO (centres undefined)
inactive: [4] | [5] | [6] | [7] | [10]

CCN=C1C=CC(=C(c2ccc(N(CC)CC)cc2)c2ccc(N(CC)CC)cc2)c2ccccc21
active: [5] 60.4 µM | [6] 0.559 µM | [7] 66.1 µM | [8] 2.8 µM | [9] 45.9 µM | [10] 57.2 µM

CO[Si](CCCOCC1CO1)(OC)OC (centres undefined)
active: [6] 86.5 µM
not listed: [1] | [2] | [3]
inactive: all other assays above

CN(N=O)C(=O)N[C@@H]1[C@@H](O)[C@H](O)[C@@H](CO)O[C@@H]1O
inactive: [5] | [6] | [7] | [8] | [9] | [10]

CCC(=O)OC(C)c1ccccc1 (centres undefined)
inactive: [4] | [5] | [6] | [8] | [10]
